According to the supplement of paper PMC10681739:

How the values were obtained:
ETS1 = target: T1, ETS1 (UniProt P14921); assay: ETS1 binding intensity (PBM fluorescence), ETS1 alone (arbitrary fluorescence units); higher = stronger binding; settings: ETS1 concentration 1 nM; RUNX1 concentration 0 nM
T1 sequence: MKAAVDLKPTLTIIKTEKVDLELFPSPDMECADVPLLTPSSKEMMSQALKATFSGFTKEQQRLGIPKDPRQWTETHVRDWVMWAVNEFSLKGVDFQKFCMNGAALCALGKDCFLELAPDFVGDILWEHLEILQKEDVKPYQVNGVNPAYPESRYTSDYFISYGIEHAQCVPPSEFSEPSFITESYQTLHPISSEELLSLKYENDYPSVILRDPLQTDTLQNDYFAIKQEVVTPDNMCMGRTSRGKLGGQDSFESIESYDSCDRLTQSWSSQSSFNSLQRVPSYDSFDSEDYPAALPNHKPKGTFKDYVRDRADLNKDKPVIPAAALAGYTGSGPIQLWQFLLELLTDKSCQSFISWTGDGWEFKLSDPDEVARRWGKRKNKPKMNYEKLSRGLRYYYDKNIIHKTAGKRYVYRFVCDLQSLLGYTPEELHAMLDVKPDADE

RUNX1 [1] = target: RUNX1 (UniProt Q01196); assay: RUNX1 binding intensity (PBM fluorescence), RUNX1 alone (arbitrary fluorescence units); higher = stronger binding; settings: RUNX1 concentration 2 nM; ETS1 concentration 0 nM
Chain of RUNX1 (Q01196 whole entry): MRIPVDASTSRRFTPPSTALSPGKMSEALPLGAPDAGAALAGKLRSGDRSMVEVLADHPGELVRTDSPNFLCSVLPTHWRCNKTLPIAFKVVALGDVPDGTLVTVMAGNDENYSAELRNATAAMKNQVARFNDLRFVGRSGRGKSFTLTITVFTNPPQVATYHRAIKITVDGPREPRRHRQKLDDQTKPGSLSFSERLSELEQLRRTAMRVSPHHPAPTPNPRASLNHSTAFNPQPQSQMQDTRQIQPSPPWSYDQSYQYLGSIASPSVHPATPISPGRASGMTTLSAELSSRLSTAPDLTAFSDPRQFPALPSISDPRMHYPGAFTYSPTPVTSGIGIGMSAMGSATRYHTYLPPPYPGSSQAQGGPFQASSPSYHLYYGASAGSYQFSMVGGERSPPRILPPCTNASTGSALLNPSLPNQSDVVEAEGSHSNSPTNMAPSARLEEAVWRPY
Experimental: (§1)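 Cooperative gcPBM on 36-bp genomic probes with neighbouring ETS1 and RUNX1 sites. Recombinant human RUNX1 (2 nM) was incubated alone or with ETS1 (25 nM) and detected with anti-RUNX1 antibody plus Alexa488 secondary. Values are medians over 4 replicate spots; the RUNX1+ETS1 data were normalised to the RUNX1-only data. The probes sit in constant array flanks that are not printed.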

RUNX1 [2] = target: RUNX1 (UniProt Q01196); assay: RUNX1 binding intensity (PBM fluorescence) in presence of ETS1, normalised to RUNX1-only experiment (arbitrary fluorescence units); higher = stronger binding; settings: RUNX1 concentration 2 nM; ETS1 concentration 25 nM
Experimental: as §1
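Throughout, for RUNX1 binding intensity (PBM fluorescence) in presence of ETS1, normalised to RUNX1-only experiment: Full-length recombinant human ETS1 or RUNX1 bound to double-stranded 36-bp genomic probes on microarrays, detected by protein-specific primary antibody and Alexa488 secondary, spot fluorescence as median of four replicate spots.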
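Throughout, for RUNX1 binding intensity (PBM fluorescence), RUNX1 alone: Full-length recombinant human RUNX1 bound to double-stranded 36-bp genomic probes on a high-density microarray, scored as Alexa488 fluorescence per spot via anti-RUNX1 antibody, median of four replicate spots.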

Sequence	ETS1 binding intensity (ETS1)	RUNX1 binding intensity (RUNX1 [1])	RUNX1 binding intensity (RUNX1 [2])
AAATCACATACCCGGAAACCACATGCACAGAAGTGG	1480	1090	2090
AGGGGAGGAACCAGGAAGTTGTGGTAAACTGTAGCA	2490	982	2360
GGGCTATTGTTTCCTCCCCCATGTGACCACAGCCTC	418	994	1290
AGCTGAAGGGCAGGATGTGGTTTCAGCATTCGGTGA	3090	791	5290
TCCAGTGCCGCCGCCGGAAAACCGCAGCGGCGGCGG	887	5970	10200
CTCCGCCTTTCACTTCCTAGTAACCGCCCTCCCTTG	522	2190	2400
GTTTACAGGGGACAGGAAATGTGGGTGAACTCAGCC	6160	745	975
GGCCCAGGAAAGAGGCAGGGGTGCGGTTTCCCTCCG	394	1060	1480
GAGAAACAGGAAGAGGGGTGGTGGTTACGGAACACG	2290	807	1340
TGTATGAAAAAAACAGGAAACCACAGAGAACTGAGG	2210	1060	2060
CACCCCCCCAGTGCAGGAAGTGGTTTTCGAGGGCAG	4490	908	1790
AGCCGTCATTCAGGATGTGGTGACAGACATGGAGAC	1200	769	1320
TTTCCTCGGATTCCCGGATGTGGGTGAGTTCATTTG	5690	809	2000
CCCAATTTCCTTTGCTCTGCTGTCTGCCAACCGCAA	418	2740	4340
CCAGGCGGAAGCGGCCGGGAGTAGCGCTGCGGTTGG	631	817	1610
CAGCCTTGCCGGAAGGCAGAGTTTGTGGTCAGACCG	1090	1330	2500
TCCTAAAGCAGGAAATAGTGAGGCTACCGCAGTGTC	4180	713	1090
ATTTCGCTGAAAACAGGAAACCACGAAGCCCAGATG	3270	899	1250
TATATGCACAGGAAGTCCCTTACAACCCACTCTGTT	3900	869	1130
CCCCCACATCCTGTTTGGTTTGTGGGACACCTCAAC	2100	849	4080
ACCATCCTGTAGTCTGTTAAGTGAGCAACCGCATTA	447	1130	1900
TGAGCCTTGGAAGGAAATGATTCACCACAATACTGT	741	831	867
TCTAGTTCTGGTTTCCGGACCGCATTCGGAACTAGA	1000	786	1350

Sequence	ETS1 binding intensity (ETS1)	RUNX1 binding intensity (RUNX1 [1])	RUNX1 binding intensity (RUNX1 [2])
GAGCGCCCACTTCCTGTTTACCACCCAGCCTCTTCG	3670	1110	7590
AGTGCAGAGTGGACAGGATGTGGTGGAGGTGAGAGA	5690	723	1500
CGATTCCGGAGACAGGCCCCACCGTGCGGTAAACTG	550	835	931
GCAGTTTCAAGAGGATGTGGTCTCTTTCACTGCCTG	1160	724	1080
TTCACTTCCACCACTTCCTGTGGGTTTTGTTCATCC	3090	1530	5560
AGGCTTCCTGTTTTATCTCGTGTGTGTGGTGCACCA	547	970	2120
GTGTGAAGGAAGTGTGAGATCAAACCACAGCTGGGT	457	874	947
GCCGGAAGCCACGCAGGGCCACGTCTGCGGTTCTGA	976	826	1220
TCCCGGCGTTCTTCCGCTGGCTCAGCCGCAAGTACC	573	818	1170
GAGGGACAGGATGCCGCCAGGAACCACAAGAGCTTC	996	844	1300
AGGAGAACTTCCGCCCTTACTATATTACCGCCGGTA	1180	737	1520
CTCACAGAGCAAGTAGGATGTGGTTTCCAGGGGCTG	781	800	1180
GACCAGGAAACGGGGCGTGGCGGCCGCCGTGGTTAC	449	806	857
AGAACAGCAGGAAATAAATACCCACCTCAGGACTGC	959	822	887
TGAGCACAGTATTTCCTGTGGTTTCTATTGCATTTC	1010	1090	3540
AGCTCCACCGGAAACGGCCTGGCCGCAGCCAATCAG	7110	806	2450
ACAAGGACTTCCGCCTCCCTGCGGTCCCTCCCCTAC	965	1110	2720
GGGTTGGGTGCCGGATGCGGTGAGTGAGGTTCTCAT	2930	917	4260
GACAGACCTTAGGAAGTCGCGGTTTCATCAGGGCTT	422	916	1220
AACAGTTGCATAGGAAGTGGTCAGCTCTCCTCCACC	1260	828	999
GAAAAATGAAGTTTCCGCAGTAACCACAACACAGCC	556	1350	2620
ATGTGCCCAAAGGATGTCACCGCAAAGATCATAGGA	561	1250	1820
GTTGCAGGAAACGATGGGTTTTGTGGTATGAACTGC	813	829	1700
